This is part of a sample that, as a whole, favours compounds with a hit. Of some 83,000 tested, about 20% had one in any assay.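 The endpoint reported here, percent growth, reads 100 for growth as untreated, 0 for no net growth and -100 for all cells dead.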 Values without a mark were called inactive. The source made the active and inactive calls. The calls were made as follows: active = growth percent below 10; inactive = the rest.
Columns and labels:
Experiment in all cases: NCI-60 one-dose screen, 48 h (100 = growth as untreated, 0 = no growth, -100 = all killed)
Details in all cases: 10 µM unless noted
[1] = system: HCT-15 colon
[2] = system: HT29 colon
[3] = system: SNB-75 CNS
[4] = system: SNB-19 CNS
[5] = system: U251 CNS
[6] = system: PC-3 prostate
[7] = system: SK-MEL-5 melanoma
[8] = system: UACC-62 melanoma
[9] = system: LOX IMVI melanoma
[10] = system: SK-MEL-28 melanoma
[11] = system: SK-MEL-2 melanoma
[12] = system: EKVX NSCLC
[13] = system: SN12C renal
[14] = system: UO-31 renal
[15] = system: TK-10 renal
[16] = system: A498 renal
[17] = system: CCRF-CEM leukemia
[18] = system: MOLT-4 leukemia

| SMILES | growth [1] | growth [2] | growth [3] | growth [4] | growth [5] | growth [6] | growth [7] | growth [8] | growth [9] | growth [10] | growth [11] | growth [12] | growth [13] | growth [14] | growth [15] | growth [16] | growth [17] | growth [18] |
| --- | --- | --- | --- | --- | --- | --- | --- | --- | --- | --- | --- | --- | --- | --- | --- | --- | --- | --- |
| COc1ccc2c(c1)OC(N)=C(C#N)C2c1ccc(F)c(F)c1 (configuration not stated) | 29.6% | 3.2% (active) | 9.47% (active) | 28.7% | 31% | 24.2% | 24.2% | 38.1% | 54.2% | 68.2% | 32.9% | 49.2% | 54.7% | 52.8% | 70.5% | 9.88% (active) | 14.9% | 28.2% |
| COc1cc(C(=O)NNC(=O)c2ccccc2C(=O)O)cc(OC)c1OC | 31.8% | 20.8% | 86.3% | 49.6% | 39.7% | 54.7% | 38.2% | 39.8% | 16.9% | 75.6% | 49.3% | 83.4% | 40.9% | 49% | 72% | 78.7% | 5.04% (active) | -5.79% (active) |
| CCc1c(C)c2cc3c(c(C)c2oc1=O)OCC(=O)N3 | 67.2% | 64.1% | 14.3% | 64.3% | 62% | 80.4% | 81.1% | 69.6% | 65.3% | 92.7% | 77.5% | 35.9% | 72.9% | 37.3% | 15.1% | 43.6% | 84.3% | 80.7% |
| C=CC(C)(O)CCC1C(=C)CCC2C(C)(C)CCCC12C (configuration not stated) | 97.3% | 70.1% | 91.3% | 111% | 104% | 112% | 107% | 95.5% | 97.2% | 101% | 92.2% | 96.7% | 108% | 90.3% | 83.3% | 106% | 124% | 89.9% |
| C#C[C@H](O)/C=C/CCCCCCC#C[C@H](O)CC[C@@H](O)C#CCCCCCC/C=C/[C@@H](O)C#C | 80.4% | 80.6% | 85.1% | 101% | 89.3% | 80.7% | 91.9% | 80% | -71.2% (active) | 101% | 92.7% | 90.2% | 69.1% | -82.6% (active) | 106% | 102% | -37.3% (active) | 0.882% (active) |
| COc1ccc(Cl)cc1NC(=O)c1cc2c([nH]1)-c1nc(NC(=O)C(C)(C)C)sc1CC2 | 49.1% | 59.1% | 50.5% | 44% | 9.52% (active) | 61.4% | 55.5% | 81.2% | 53.4% | 94.2% | 83% | 50.4% | 38.6% | 58.8% | 66.6% | 79.2% | 52% | 58.6% |
| S=C=NP1(N=C=S)=NP(N=C=S)(N=C=S)=NP(N=C=S)(N=C=S)=NP(N=C=S)(N=C=S)=N1 (configuration not stated) | 103% | 92.9% | 80.7% | 109% | 94.7% | 86.4% | 98.6% | 97.7% | 97.8% | 107% | 95.8% | 95% | 102% | 77.3% | 110% | 118% | 105% | 57.9% |
| CCOc1ccc(NC2=C(Cl)C(=O)c3ccccc3C2=O)cc1 | -79.9% (active) | 98.2% | 81.3% | 62% | 56.9% | 72.1% | 81.4% | 78.6% | -89.7% (active) | 46.9% | 88.2% | 87.2% | 61% | 77.9% | 136% | 80.8% | 33.3% | 75.7% |
| O=C(CSc1nnc(-c2ccccc2)o1)Nc1ccc(C(=O)/C=C/c2ccccc2)cc1 | 25.8% | 32.4% | 33.5% | 64.9% | 44.1% | 77% | 78.9% | 82.3% | 24.4% | 97% | 99.2% | 79.7% | 81.7% | 55.7% | 91% | 83.8% | 55.5% | 59% |
| N#Cc1c2c(c(N)[nH]c1=O)C(=O)NC2(O)c1ccccc1 (configuration not stated) | 106% | 97% | 106% | 114% | 101% | 102% | 98.6% | 107% | 98.5% | 114% | 97.9% | 98.1% | 113% | 89.1% | 93% | 106% | 100% | 95.4% |
| COc1cc(Br)c(-c2nc(-c3ccccc3)c(-c3ccccc3)n2Cc2ccccc2)cc1OC | 47.4% | 32.3% | 86.7% | 67.2% | 64.1% | 29.7% | 54% | 53.1% | 61.3% | 91.1% | 44.8% | 47.9% | 66.5% | 30.4% | 62.3% | 73.8% | 54.3% | 23.4% |
| COC(=O)/C=C/C(=O)c1cc(C)cc(C)c1O | 100% | 99.7% | 103% | 108% | 108% | 102% | 104% | 106% | 98.1% | 102% | 99.2% | 95.9% | 109% | 88% | 96.9% | 105% | 90.3% | 89.8% |
| CC(/C=C/C=C(\C)[C@H](O)[C@H](C)C(=O)O[C@H]1C[C@H](C)C=C2C=C[C@@]3(C)O[C@@H](O)CC(=O)[C@]3(C)[C@H]21)=C\C=C\C(=O)O | 17.3% | 0.326% (active) | -14.2% (active) | -0.761% (active) | -3.9% (active) | 7.61% (active) | -69% (active) | -32% (active) | 6.81% (active) | -0.848% (active) | -46.9% (active) | -0.933% (active) | 3.38% (active) | 18.8% | 15.5% | -38.9% (active) | 8.62% (active) | 1.42% (active) |
| Nc1nc(-c2cc3c(cc2Cl)NC(=O)/C3=C/c2ccc(Cl)cc2)cs1 | 49.6% | 35.6% | 49.1% | 31.2% | 21.8% | 32.6% | 6.5% (active) | 36% | 12.6% | 45.4% | 36.6% | 35.3% | 48.8% | 54.3% | 82.3% | 74.8% | 19% | 15.5% |
| CC12CCC3C(CCC4CC(O)CCC43C)C1C/C(=C/O)C(=O)O2 (configuration not stated) | 106% | 102% | 110% | 101% | 104% | 97.8% | 92.9% | 100% | 101% | 112% | 104% | 104% | 104% | 91% | 89.4% | 62.7% | 92.6% | 101% |
| COc1ccc(NC(=O)Nc2ccc(-c3ccc(OC)c(OC)c3)nc2C)cc1 | 91.8% | 68.8% | 47.5% | 71.5% | 22.1% | 81.4% | 23% | 59.9% | 88.8% | 86.8% | 79.6% | 91.1% | 64.4% | 81.7% | 60.4% | 71.9% | 97.2% | 85.6% |
| O=c1cc(Cl)[nH]c(=O)[nH]1 | 107% | 83.6% | 100% | 107% | 97.5% | 98.4% | 101% | 86.3% | 101% | 105% | 91.8% | 104% | 107% | 96.4% | 98.1% | 100% | 111% | 88.5% |
| Cc1nccc2c3ccc(OCc4cn(Cc5ccc(Br)cc5)nn4)cc3n(CCCc3ccccc3)c12 | 92.8% | 80.7% | 42.3% | 47.3% | 82.3% | 77.9% | 81.1% | 82.1% | 93.3% | 99.4% | 80.7% | 85.5% | 92.1% | 71.2% | 101% | 91% | 83.1% | 90.8% |
| CCN(CC)CCC(C(=O)O)(c1ccccc1)c1ccccc1 | 103% | 94.9% | 86.8% | 104% | 109% | 103% | 104% | 97.9% | 95.7% | 109% | 112% | 96.1% | 103% | 89.1% | 97.9% | 102% | 96.6% | 89.4% |

Reference: PubChem BioAssay (NCI)
